The source of these data is ChEMBL document CHEMBL3988442, “University of Dundee, Small-Polar-MMV Screening Library” (2021).

In assay [1] the target is T1, Aspartate--tRNA(Asp/Asn) ligase (Mycobacterium tuberculosis (strain ATCC 25618 / H37Rv)) (UniProt P9WFW3). Further: in the data most compounds retested in dose-response had high values.
T1 sequence (whole entry): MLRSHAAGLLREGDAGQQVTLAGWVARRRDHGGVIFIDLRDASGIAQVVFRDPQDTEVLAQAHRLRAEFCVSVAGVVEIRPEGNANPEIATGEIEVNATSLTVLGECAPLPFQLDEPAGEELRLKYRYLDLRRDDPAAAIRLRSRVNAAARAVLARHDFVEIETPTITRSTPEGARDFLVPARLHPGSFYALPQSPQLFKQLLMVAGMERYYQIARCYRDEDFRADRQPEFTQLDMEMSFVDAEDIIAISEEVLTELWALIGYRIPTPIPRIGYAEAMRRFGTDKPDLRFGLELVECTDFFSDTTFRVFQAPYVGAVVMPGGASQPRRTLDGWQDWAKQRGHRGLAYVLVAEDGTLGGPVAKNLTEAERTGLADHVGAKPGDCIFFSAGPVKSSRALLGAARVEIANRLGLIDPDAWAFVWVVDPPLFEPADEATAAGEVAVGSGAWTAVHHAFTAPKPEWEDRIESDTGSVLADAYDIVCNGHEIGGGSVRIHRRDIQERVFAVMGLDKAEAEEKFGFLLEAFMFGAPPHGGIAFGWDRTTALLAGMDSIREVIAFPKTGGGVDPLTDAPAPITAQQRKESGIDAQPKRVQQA
Description: Assay for Asp RNA synthetase-1 from Mycobacterium tuberculosis. In kind it is functional. Details: scale not given: direction of the effect not stated beside the values. The conditions noted are these: 30 µM.

Assay [2] addresses Shiga toxin 2 (Escherichia coli O157:H7) (UniProt P09385+P09386). The experiment in a line: E. coli 0.157:H7 Shiga Toxin SOP - stx2 screening assay. In kind it is functional. Also on record: scale not given: direction of the effect not stated beside the values. The conditions noted are these: 30 µM.

In the case of `CCc1nnsc1C(=O)N1CCOC(c2nc(C)n[nH]2)C1` (centres undefined), the values for the Percent Effect in assay [1] and in assay [2] were -2.08% and -18.3%, respectively.

In the case of `COc1cccc2c1ccn2CCNC(=O)C(C)C`, the figures for the Percent Effect in assay [1] and in assay [2] were 6.33% and -17%, respectively.

`Cc1c(C)n(Cc2ccncc2)c2nc3c(c(N)c12)CCCCC3`: the Percent Effect in assay [1] is 4.67%; in assay [2], -41.4%.

`O=C(CCc1cc2n(n1)CCCN(C(=O)c1ccccn1)C2)NC1CC1`: the results for the Percent Effect in assay [1] and in assay [2] were -1.14% and 9.76%, respectively.

Consider `CS(=O)(=O)N1CCC(Oc2ccc(C(=O)N3CCSCC3)cc2Cl)CC1`, for which the Percent Effect in assay [1] amounted to 1.75%; in assay [2], 11.9%.

Consider `Cc1cnc(N2CC3(CCN(C(=O)c4ccoc4)C3)C2)nc1`, for which the Percent Effect was 0.713% in assay [1] and -36.5% in assay [2].

Consider `CCn1cc(N2Cc3nc(N4CCOCC4)ncc3C2=O)cn1`, for which the Percent Effect in assay [1] was -3.92%; in assay [2], -20.5%.

As to `O=C1CN(Cc2nnc(-c3ccc(Br)cc3)o2)CCN1`, the figures for the Percent Effect in assay [1] and in assay [2] were -0.167% and -95.1%, respectively.

Take `CC(C)(O)CN1CCN(C(=O)c2cc3ccccc3c(=O)[nH]2)CC1`: the results for the Percent Effect in assay [1] and in assay [2] were -2.19% and -6.56%, respectively.

Turning to `COc1cccc2c1ccn2CCC(=O)N1CCCC(C(=O)O)C1` (centres undefined), the Percent Effect in assay [1] was 6.53%; in assay [2], -30.4%.

With `CNc1snc(C)c1C(=O)N1CCCC(n2nc(C)cc2C)C1` (centres undefined), the Percent Effect is -8.77% in assay [1] and -3.59% in assay [2].

Turning to `O=C(Nc1cccnc1)N1CCC(n2ccc(C(F)(F)F)n2)CC1`, the Percent Effect in assay [1] was -4.08%; in assay [2] it was -16.7%.

As for `CCCNC(=O)c1cc2c(nc1O)CCC(C)C2` (centres undefined), the Percent Effect is -2.53% in assay [1] and -21.4% in assay [2].

Take `O=C(NCC(F)F)N1CCC(n2ccc(C(F)(F)F)n2)CC1`: the Percent Effect in assay [1] was -6.76%; in assay [2], -7.64%.

`CCc1n[nH]c(C2CN(C(=O)c3nc(C)ncc3Cl)CCO2)n1` (centres undefined): the Percent Effect in assay [1] was 0%; in assay [2] it was -0.974%.

Turning to `CN1CC(c2ccccc2)CC12CCN(C(=O)c1ccc(F)cc1)CC2` (centres undefined), the Percent Effect in assay [1] is -1.84%; in assay [2] it was 11.8%.

For the molecule `Cc1cc(C)n(C2CCCN(C(=O)c3c(C)c(C)n[nH]c3=O)C2)n1` (centres undefined), the results for the Percent Effect in assay [1] and in assay [2] were -2.4% and 2.19%, respectively.
